Structures are written as SMILES.

The target in experiment [1] is T1, Aspartate--tRNA(Asp/Asn) ligase (Mycobacterium tuberculosis (strain ATCC 25618 / H37Rv)) (UniProt P9WFW3). Also: in the data most compounds retested in dose-response had high values.
T1 sequence (whole entry): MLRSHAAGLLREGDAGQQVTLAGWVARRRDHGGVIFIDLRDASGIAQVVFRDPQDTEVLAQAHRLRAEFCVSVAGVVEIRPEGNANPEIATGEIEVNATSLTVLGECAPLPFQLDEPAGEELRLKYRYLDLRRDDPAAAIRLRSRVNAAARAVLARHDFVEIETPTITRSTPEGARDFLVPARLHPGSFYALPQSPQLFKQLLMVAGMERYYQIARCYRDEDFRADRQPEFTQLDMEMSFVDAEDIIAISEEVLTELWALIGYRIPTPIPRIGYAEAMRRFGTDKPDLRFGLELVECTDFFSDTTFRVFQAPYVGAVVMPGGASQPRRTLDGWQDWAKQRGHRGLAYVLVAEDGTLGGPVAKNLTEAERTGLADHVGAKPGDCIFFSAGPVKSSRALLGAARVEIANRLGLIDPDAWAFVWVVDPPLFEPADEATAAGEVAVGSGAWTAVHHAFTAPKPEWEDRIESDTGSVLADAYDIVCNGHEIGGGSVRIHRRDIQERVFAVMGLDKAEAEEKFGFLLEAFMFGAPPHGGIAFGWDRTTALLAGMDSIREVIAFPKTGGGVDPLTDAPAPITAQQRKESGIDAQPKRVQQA
The experiment is described as follows: Assay for Asp RNA synthetase-1 from Mycobacterium tuberculosis. The format is functional. More on the design: scale not given: direction of the effect not stated beside the values. Conditions: 30 µM.

In experiment [2] the target is Shiga toxin 2 (Escherichia coli O157:H7) (UniProt P09385+P09386). Put plainly: E. coli 0.157:H7 Shiga Toxin SOP - stx2 screening assay. The experiment is classed as functional. More on the design: scale not given: direction of the effect not stated beside the values. Particulars: 30 µM.

In the case of `c1ccc(-c2cc(CN3CCC(c4ccn[nH]4)CC3)on2)cc1`, the Percent Effect in experiment [1] was 2.46%; in experiment [2] it was -49.6%.

For the compound `COc1ccc(-c2nnc(SC(C)C(=O)NCC(C)C)[nH]2)c(OC)c1` (centres undefined), the Percent Effect in experiment [1] is 7.67%; in experiment [2], 8.94%.

For the compound `Cc1cnn(C2CCCN(C(=O)c3cccc(Cn4ccnc4)c3)C2)c1` (centres undefined), the figures for the Percent Effect in experiment [1] and in experiment [2] were 0.538% and -30.9%, respectively.

With `CCn1cnnc1C1CCN(C(=O)c2ccccc2OC)CC1`, the values for the Percent Effect in experiment [1] and in experiment [2] were -4.13% and 14.1%, respectively.

Turning to `O=C(NCC1OCCc2cn(CC3CC3)nc21)c1ccsc1` (centres undefined), the results for the Percent Effect in experiment [1] and in experiment [2] were -3.57% and -12.1%, respectively.

`Cc1cc(CNc2ccc(C(=O)N3CCCC(C)C3)cc2C)no1` (centres undefined): the Percent Effect is -2.25% in experiment [1] and 11.6% in experiment [2].

Regarding `CCc1cc(O)nc(C2CCCN2C(=O)c2cc(C)no2)n1` (centres undefined), the Percent Effect in experiment [1] came out at 7.1%; in experiment [2], 1.09%.

As for `Cc1nc(-c2ccccc2)n(CC(=O)NCC(C)C)n1`, the values for the Percent Effect in experiment [1] and in experiment [2] were -3.61% and 22%, respectively.

For `CN(C)S(=O)(=O)N1CC[C@@H]2CN(Cc3cnn(C)c3)C[C@@H]2C1`, the figures for the Percent Effect in experiment [1] and in experiment [2] were 6.22% and -8.71%, respectively.

For `CCn1nc(C)c2ncnc(NCCCN3CCOCC3)c21`, the results for the Percent Effect in experiment [1] and in experiment [2] were -3.37% and -33.6%, respectively.

On to `CCOC(=O)c1sc2ccsc2c1CNC(=O)CC`, for which the Percent Effect is 1.08% in experiment [1] and -9.72% in experiment [2].

`c1cncc(OCc2nnn3c2CN(Cc2ccsc2)CCC3)c1`: the Percent Effect was -0.204% in experiment [1] and -23% in experiment [2].

For `CCN1CCN(C(=O)c2cnn(-c3ccccc3Cl)c2)CC1`, the figures for the Percent Effect in experiment [1] and in experiment [2] were 0.83% and 16.9%, respectively.

`CC(C)C(Sc1nnc(C2CC2)n1C1CC1)C(=O)NCc1cccnc1` (centres undefined): the Percent Effect was -2.03% in experiment [1] and -18.2% in experiment [2].

Consider `CCO[C@@H]1CCN(C(=O)c2cscn2)[C@@H]1Cc1cnn(C)c1`, for which the Percent Effect in experiment [1] is -2.13%; in experiment [2], 1.75%.

With `CC(=O)N1CCOC2(CCN(C(=O)c3cnoc3C)CC2)C1`, the figures for the Percent Effect in experiment [1] and in experiment [2] were -1.11% and 4.56%, respectively.

As to `CCc1ccc(NC(=O)C2OC(c3cccs3)=NN2C(C)=O)cc1` (centres undefined), the Percent Effect in experiment [1] is -1.78%; in experiment [2], -90%.
